Experimental data reported in PubChem BioAssay AID652235 (Sanford-Burnham Center for Chemical Genomics, 2013).
The list shows a part of the results. Active and inactive are the calls of the source.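 How the source made its calls: active means inhibition of at least 50% in the primary cell screen; inactive means the rest.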

The molecules below were run against Matrix metalloproteinase-14 (Homo sapiens) (UniProt P50281) (assay: MT1-MMP activation inhibitors, hit retest, confirmation, single concentration, fluorescence, HT1080 RFP-PRO-GFP cells (AID 652235)). Settings: GFP and RFP fluorescence ratio, overnight, at 20 µM, active compounds read high.

| Compound | inhibition |
| --- | --- |
| O=C1CCCC(O)=C1N=Nc1ccc(S(=O)(=O)N2CCOCC2)cc1 | 4.19% (inactive) |
| CN=C1C=C/C(=N/N=c2\ccn(O)cc2C)C=C1C | 43.7% (inactive) |
| O=C(c1cccc(Cl)c1)N1CCN(Cc2ccccc2)CC1 | -1.11% (inactive) |
| O=C(NNc1c2ccccc2nc2ccccc12)c1cc2ccccc2cc1O | 52.9% (active) |
| COc1ccc(C)cc1Nc1nc(-c2c(C)[nH]c3ccccc23)cs1 | 4.82% (inactive) |
| O=c1ccc2c(-c3ccccc3S(=O)(=O)O)c3ccc(O)c(O)c3oc-2c1O | 48.5% (inactive) |
| Nc1ccc(Nc2ccccc2)cc1 | 12.6% (inactive) |
| Cc1cc2ccccc2n1CCNC(=O)COc1ccc2ccccc2c1 | 6.16% (inactive) |
| O=P(O)(CP(=O)(c1ccccc1)c1ccccc1)c1ccccc1 | -1.14% (inactive) |
